Records with an inconclusive call do not appear. Calls of active or inactive are those of the source. The call rests on the fitted dose curve.

Vitamin D3 receptor (Homo sapiens), sequence (P11473 whole entry, looked up): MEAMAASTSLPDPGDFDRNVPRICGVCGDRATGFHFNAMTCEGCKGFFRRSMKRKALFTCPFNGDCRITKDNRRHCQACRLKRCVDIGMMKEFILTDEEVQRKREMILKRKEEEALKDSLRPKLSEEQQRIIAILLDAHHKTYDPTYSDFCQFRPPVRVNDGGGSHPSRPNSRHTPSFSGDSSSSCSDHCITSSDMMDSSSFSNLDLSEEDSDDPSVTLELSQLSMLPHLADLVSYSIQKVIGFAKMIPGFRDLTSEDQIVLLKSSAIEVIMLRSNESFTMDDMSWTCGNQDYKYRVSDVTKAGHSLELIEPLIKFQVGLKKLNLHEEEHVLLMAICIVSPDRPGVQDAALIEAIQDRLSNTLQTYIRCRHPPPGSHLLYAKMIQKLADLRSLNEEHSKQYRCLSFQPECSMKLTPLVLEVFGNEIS

The test addresses Vitamin D3 receptor (Homo sapiens) (UniProt P11473). The experiment in a line: qHTS assay to identify small molecule agonists of the vitamin D receptor (VDR) signaling pathway (AID 743222). The note with it: HEK293T VDR-UAS-bla, beta-lactamase FRET ratio, 16 h; series mostly up to 63.5 µM. The text has this:
National Center for Advancing Translational Sciences [NCATS]
NIH Chemical Genomics Center [NCGC]
U.S. Environmental Protection Agency [EPA]
National Institutes of Environmental Health Sciences [NIEHS]
National Toxicology Program [NTP]
U.S. Food and Drug Administration [FDA]
The vitamin D receptor (VDR), a member of nuclear hormone receptor superfamily, plays a critical role in calcium homeostasis and bone metabolism. It is also involved in cell differentiation and growth, and thrombogenicity.
Tox21 Assay Protocol Summary:
VDR-bla cells were dispensed at 2,000 cells/6 uL/well into black wall/clear-bottom 1536-well plates using a Multidrop Combi (Thermo Fisher Scientific, Waltham, MA) dispenser. After the assay plates were incubated at a 37C and 5% CO2 for 4 h, 23 nL of compounds dissolved in DMSO, positive controls or DMSO only was transferred to the assay plate by a Pintool station (Kalypsys, San Diego, CA). The plates were incubated at 37C and 5% CO2 for 16 h. After 1 uL of LiveBLAzerTM B/G FRET substrate was added using a Bioraptr Flying Reagent Dispenser (FRD) workstation (Beckman Coulter, Indianapolis, IN, USA), the plates were incubated at room temperature for 2 h, and fluorescence intensity was measured by an Envision plate reader (PerkinElmer, Shelton, CT).
As to `Cc1ccc(-c2c(Cl)nc(C#N)n2S(=O)(=O)N(C)C)cc1`, the outcome was inactive.
Regarding `C#CCOC(C(=O)OCCN(C)C)(c1ccccc1)c1ccccc1`, the outcome was inactive.
In the case of `CC(C)=CCOc1c2occc2cc2ccc(=O)oc12`, the result was inactive.
For the molecule `Clc1ccc(C2(Cn3cncn3)CC(Br)CO2)c(Cl)c1` (stereo not given), the result was inactive.
On to `C[C@H]1CNCCc2ccc(Cl)cc21`, for which the outcome was inactive.
In the case of `CCOP(=S)(Oc1ccc([N+](=O)[O-])cc1)c1ccccc1` (stereo not given), the outcome was inactive.
For the molecule `ClCCCCBr`, the outcome was inactive.
Under `COC(=O)C(Br)CBr` (stereo not given) stands “inactive”.
In the case of `ClCC(Br)CBr` (stereo not given) it was “inactive”.
On to `CC(=O)CCC(C)=O`, for which the outcome was inactive.
Consider `CCOC(=O)CBr`, for which the result was inactive.
Consider `O=C(N[C@H](c1ccccc1)[C@@H]1CN2CCC1CC2)c1c(Cl)ccc(C(F)(F)F)c1Cl`, for which the result was inactive.
Take `CC(C)(C)c1cc([N+](=O)[O-])cc([N+](=O)[O-])c1O`: the result was inactive.
Under `COC1=CC(=O)O[C@@H](CCc2ccccc2)C1` stands “inactive”.
In the case of `Oc1ccc(Cl)c(Cl)c1Cl`, the result was inactive.
As to `C[C@@H]1CC[C@H]2[C@@H](C)C(=O)O[C@@H]3O[C@@]4(C)CC[C@@H]1[C@]32OO4`, the outcome was inactive.
Regarding `CCOc1ccc(C(C)(C)COCc2cccc(Oc3ccccc3)c2)cc1`, the result was inactive.
Under `CC(C)N(CCC(C(N)=O)(c1ccccc1)c1ccccn1)C(C)C` (stereo not given) stands “inactive”.
`CCOP(=S)(OCC)Oc1cc(Cl)c(Br)cc1Cl`: the outcome was inactive.
Regarding `CCO[C@H]1O[C@@H]2OC3(C)CC[C@H]4[C@H](C)CC[C@@H]([C@H]1C)[C@@]24OO3`, the result was inactive.
For `CCBr`, the result was inactive.
`c1ccc(CN2CCNCC2)cc1`: the result was inactive.
For the molecule `C=CC(=O)NCNC(=O)C=C`, the result was inactive.
As for `O=C=Nc1ccc(Cl)cc1`, the result was inactive.
As to `O=[N+]([O-])c1ccc(F)c([N+](=O)[O-])c1`, the outcome was inactive.
Regarding `O=[Se]=O`, the outcome was inactive.
Turning to `O=NN1CCCCCC1`, the outcome was inactive.
For the molecule `O=[N+]([O-])c1ccccc1CCl`, the result was inactive.
As for `CC1(C)[C@H](C=C(Cl)Cl)[C@@H]1C(=O)O[C@@H](C#N)c1cccc(Oc2ccccc2)c1`, the outcome was inactive.
For `CNP(=O)(OC)Oc1ccc(C(C)(C)C)cc1Cl` (stereo not given), the result was inactive.
In the case of `II` it was “inactive”; in that of `[O-][Cl+]O`, “inactive”.
As for `O=Cc1ccc(Cl)cc1Cl`, the result was inactive.
Under `O=[N+]([O-])c1cc(C(F)(F)F)cc([N+](=O)[O-])c1Cl` stands “inactive”; under `CCCCC(CC)COP(=O)(Oc1ccccc1)Oc1ccccc1` (stereo not given), “inactive”; under `NCCCNCCCN`, “inactive”.
In the case of `ClCc1ccccc1` it was “inactive”; in that of `CCCCNP(N)(N)=S`, “inactive”; in that of `CCOP(O)OCC`, “inactive”.
For `N#Cc1cc(I)c(O)c(I)c1`, the outcome was inactive.

These data come from PubChem BioAssay (Tox21).
